Laboratory results reported in article PMC12136788.
Where a chain is given by its changes, count along the chain named. In all, about 24,000 sequences were measured (“enrichment r”: median about 0.99, highest 2% from about 3.7 on). This excerpt belongs to a sample that is enriched for the highest values.

T1: UNK ZnF1-3 (human, UniProt Q9C0B0 31-174)
T1 sequence: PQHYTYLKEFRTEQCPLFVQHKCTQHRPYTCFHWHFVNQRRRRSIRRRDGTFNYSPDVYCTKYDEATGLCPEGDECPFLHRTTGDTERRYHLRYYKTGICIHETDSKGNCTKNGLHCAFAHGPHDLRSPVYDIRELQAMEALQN

B1: chr17:24706804:24706805:+_ENSMUSG00000032855_ENSMUST00000035565|mus_hu|FALSE|FALSE (ssRNA)
RNA: GGGAGUUCUACAGUCCGACGAUCGCAGCCGGGCACGAAGGUGGCCACCAGGGCAGGGCAGACAUUCUCAAAGCGGGCGCUGACACUGCCCCCAGGCCAGCGAGCCGUGGCCGUGGCGUUGGCACCAGAGUCCACCUGGAGCACCAACAGAGGAUUGAGCAUCA
B2: chr7:17149110:17149111:-_ENSMUSG00000058230_ENSMUST00000075845|mus_hu|FALSE|FALSE (ssRNA)
RNA: GGGAGUUCUACAGUCCGACGAUCAAUAUCCAUGUAUACAGAUUCCUCCAGCCACUGGUAGAAAUCCUCAUUCAUAAUAAAACUACGGGCCUCUUCCCAAGGCUUUCCGGGAGUUAUGAAAGGAGAAGUCUCCAGGUUUUCUUUCAACAGAGGAUUGAGCAUCA
B3: chr12:8504966:8504967:-_ENSMUSG00000054364_ENSMUST00000067384|mus_hu|FALSE|FALSE (ssRNA)
RNA: GGGAGUUCUACAGUCCGACGAUCACAAGUGUGGUCAGAAUGCUACUGUCGUAUGCAAAUGACGAGUGCAUUAAGUGUCAAACAAUGAAACAAUUGUGCAAAGAAUAAAAAAACAAAUUUUAGCCUUUAAAUAAAUCAAAUAACCAACAGAGGAUUGAGCAUCA
B4: chr5:141234466:141234467:-_ENSMUSG00000000149_ENSMUST00000000153|mus_hu|FALSE|FALSE (ssRNA)
RNA: GGGAGUUCUACAGUCCGACGAUCUAAUAAAAAAGACAAUAAGGAUUAACAGUGAAAUUAAAAUUAAAAAAUACAAAAGCCUAAGGUUCUGGAGACAAAACUGACUAGAGUCUAUGUGUAGCCAAGUUGUGAAUGACAGUUUAGCAACAGAGGAUUGAGCAUCA
B5: chr5:141234466:141234467:-_ENSMUSG00000000149_ENSMUST00000000153|mus_hu|motif|central (ssRNA)
RNA: B4 RNA with U81G, A82G
B6: 83879064_83879184_615_CDS_ENSMUSG00000030016_ENSMUST00000032088|mouse|control|control (ssRNA)
RNA: GGGAGUUCUACAGUCCGACGAUCUGGAGUUAUAUGAGACUCAUCAUCCCACCGACUACCAUGAGGCUUCCCCUUCUUUUGUUGUGCUUCAGGAAAAUCCAAUUUUUCUUUGGUUAAUCUUGGAUCGGUUCGGUGUUGAGUUACCAACAGAGGAUUGAGCAUCA
B7: chrX:20248820:20248821:+_ENSMUSG00000001924_ENSMUST00000001989|mus_mus|mus_mus_mus_hu_True|58_98 (ssRNA)
RNA: GGGAGUUCUACAGUCCGACGAUCGGCGAAGUCCGUCAUCACAAAGUCAGGUUCUGCCAGUGAGGCCACCAAGGAUUUAAAACUAAUCUUCUUAGGUACUUUGACCUGACUGACGAUGCCUCCACGGAUGUAGUCGGAGAAGUUCAACAGAGGAUUGAGCAUCA
B8: chr17:35253193:35253194:-_ENSMUSG00000024387_ENSMUST00000025246|mus_mus|FALSE|FALSE (ssRNA)
RNA: GGGAGUUCUACAGUCCGACGAUCGGCCUUUUCUUCCUUUAUUUCAUAUUCCCACCACAGUAACAAUUCCUUUAAUUUAAACUAAAAACCAUAGACUUCCUGAAAGGGUGGCAGCAGAGGAAUGGUGGUGUCACAGACAGAGGGCAACAGAGGAUUGAGCAUCA
B9: chr16:45382771:45382772:-_ENSMUSG00000022661_ENSMUST00000163230|mus_mus|mus_mus_mus_hu_True|18_58 (ssRNA)
RNA: GGGAGUUCUACAGUCCGACGAUCCUGGGUCAUGUUAUAAGACAAAUGGACAGGGAGGGCAUGCUUCUCAAAAAAUGUGAACUACUCUCUAAGACUAACAAUAUUUAUCUAGCUAUAUAAAAAUAAGAAAUGAAUAAGUUAAGACAACAGAGGAUUGAGCAUCA
B10: chr16:45382771:45382772:-_ENSMUSG00000022661_ENSMUST00000163230|mus_mus|mus_mus_mus_hu_True|18_18 (ssRNA)
RNA: B9 RNA with A80G, C84U, C86G
B11: chr16:45382771:45382772:-_ENSMUSG00000022661_ENSMUST00000163230|mus_mus|mus_mus_mus_hu_True|1_18 (ssRNA)
RNA: B9 RNA with A80G, C84U, C86G, G137A, U138C, U139A, A140U, A141U, G142A, A143C
B12: chr16:45382771:45382772:-_ENSMUSG00000022661_ENSMUST00000163230|mus_mus|mus_mus_mus_hu_True|18_48 (ssRNA)
RNA: B9 RNA with A80G, C84U, C86G, U87A
B13: chr16:45382771:45382772:-_ENSMUSG00000022661_ENSMUST00000163230|mus_mus|mus_mus_mus_hu_True|18_98 (ssRNA)
RNA: B9 RNA with A38G, A39G, A41C, A43C, A80G, C84U, C86G
B14: chr16:45382771:45382772:-_ENSMUSG00000022661_ENSMUST00000163230|mus_mus|mus_mus_mus_hu_True|1_48 (ssRNA)
RNA: GGGAGUUCUACAGUCCGACGAUCCUGGGUCAUGUUAUAAGACAAAUGGACAGGGAGGGCAUGCUUCUCAAAAAAUGUGAGCUAUUGACUAAGACUAACAAUAUUUAUCUAGCUAUAAAAAUAAGUUAAAUGAAUAAACAUUACCAACAGAGGAUUGAGCAUCA
B15: chrX:12734859:12734860:+_ENSMUSG00000031010_ENSMUST00000089302|mus_hu|motif|central (ssRNA)
RNA: GGGAGUUCUACAGUCCGACGAUCAUCACUGGCAGAGCCACGGACUACUUUCUUUGUGUGAAAUCCUGUAGUAAAGAGGAACCGGGCAGCAAGUUGAAUACUGAUCAUAGUGAUUUCUUCUGCUUCAGGCAACAGGUGAUCUUGCAACAGAGGAUUGAGCAUCA
B16: chr8:21961785:21961786:+_ENSG00000158863_ENST00000289921|hu_mus|FALSE|FALSE (ssRNA)
RNA: GGGAGUUCUACAGUCCGACGAUCCCAUGCAAAUGCCAAAGUGCAUUGAGUAUUGCCCAGCCUCUCAAACGAGUACAAAUCUCAAGUGUAGACCCACUCCACCAAGAUCUGCUCCUGUCCCACACCAGCACCCAUGUGUACUCACAACAGAGGAUUGAGCAUCA
B17: 131934741_131943559_139_3pUTR_ENSG00000108010_ENST00000331244|human|control|control (ssRNA)
RNA: GGGAGUUCUACAGUCCGACGAUCUUCUUUAGCUAACUCUGCCAUAACUUCGUUCAUCUGUGCACACUGUGGAGCCCAUGGUGCCCAGAAAUGGACCACAAGGAGGGACUUGGCUUUGAGGCGCAGCAGCUCCUCAAACUGCCCCAACAGAGGAUUGAGCAUCA
B18: 88753824_88753944_1043_CDS_ENSMUSG00000053333_ENSMUST00000065694|mouse|control|control (ssRNA)
RNA: GGGAGUUCUACAGUCCGACGAUCGGCAAAAUUACAGUCCUCCUUCCAGUCUAUGAUGCGGCAGAUGAACAGCGUGUUGGCAAAGUCUUUAGGUCGGGUCAUGAAGUCCUGGGGACAGUCCUUGAGAGGUACGUAAAUUCUAGGCAACAGAGGAUUGAGCAUCA
B19: chr5:108714581:108714582:-_ENSG00000198961_ENST00000361557|hu_hu|FALSE|FALSE (ssRNA)
RNA: GGGAGUUCUACAGUCCGACGAUCUGAAAGACCAGUGUAUGCCUCUGCCUCUCUGUUUUCCAACUCAAAUACUGUAUUGCCUAAUGAUUCCUGGUAUCUACUACCUUCCACGACUUCUGCAGAAAGUUGAAGAUGGUCAUUAUCCAACAGAGGAUUGAGCAUCA
B20: chr15:31520727:31520728:-_ENSMUSG00000022234_ENSMUST00000022842|mus_mus|FALSE|FALSE (ssRNA)
RNA: GGGAGUUCUACAGUCCGACGAUCAGUUUAUUCUUCAGAUUCUCCAGGCUUACGGAUGUCAUCAAUCUUCAGAAUCAUCCUAACCAUCUGGGUGGCAAGAGAGAUCUGCUGCUUUUUGCCAAUCAAGGUUUCUAUGACAUGCUGCAACAGAGGAUUGAGCAUCA
B21: 86370578_86370698_3324_CDS_ENSMUSG00000021244_ENSMUST00000021670|mouse|control|control (ssRNA)
RNA: GGGAGUUCUACAGUCCGACGAUCUGGCCUCACAAACACCCUGUCCCGGUUGCCUUCUCCUCUGUUCAUUUUCUCACGACUGUCUUCUCUUCUACCCAUCAUUUUAUCAUGGAAAUCUUCUUGCUUGACCAGACCUGGACCACGCAACAGAGGAUUGAGCAUCA
B22: chr7:26236612:26236613:-_ENSG00000122566_ENST00000356674|hu_mus|motif|central (ssRNA)
RNA: GGGAGUUCUACAGUCCGACGAUCAACAAACAGCUUCUUCACAGUCACAUGGGCUCCUGGUUUUCCAGACUCCUCUCUUGCGGCAGCACGUUUUGGCUCAACUACCCUGCCAUCAAUGGAAUGGGGCCUUGCAGCCAUGGCAGCCAACAGAGGAUUGAGCAUCA

Target: T1, UNK ZnF1-3
Test: nsRBNS (natural sequence RNA bind-n-seq); RBNS binding buffer (assumed for nsRBNS): 25 mM Tris pH 7.5, 150 mM KCl, 3 mM MgCl2, 0.01% Triton X-100, 500 ug/ml BSA, 20 U/ml SUPERase-In, 4 C; UNK is unkempt and MSI1 is Musashi-1; names of the RNAs are library labels; protein concentration not given here; high values mean tight binding

| Binder | binding signal [enrichment R] |
| --- | --- |
| B1 | 0.934 |
| B2 | 0.85 |
| B3 | 2.25 |
| B4 | 9.17 |
| B5 | 13.3 |
| B6 | 0.468 |
| B7 | 0.876 |
| B8 | 1.66 |
| B9 | 7.97 |
| B10 | 5.7 |
| B11 | 2.42 |
| B12 | 5.66 |
| B13 | 5.27 |
| B14 | 3.57 |
| B15 | 1.47 |
| B16 | 1.22 |
| B17 | 0.775 |
| B18 | 1.63 |
| B19 | 0.745 |
| B20 | 0.637 |
| B21 | 0.682 |
| B22 | 0.995 |
